Drawing on PubChem BioAssay (EPA / NIEHS), this text covers outcome and AC50 for eight compounds.

The source made the active and inactive calls. The calls were made as follows: active = hit-call score of the fitted dose curve at least 0.9, where 1 is the maximum; inactive = score below 0.9.

The nature of assay [1]: ATG_CRE_CIS: Attagene CIS-FACTORIAL HepG2 Assay for human cAMP Responsive Element (CRE) binding protein 3 (AID 2282926). The conditions noted are these: HepG2 CRE cis-reporter, Attagene multiplexed mRNA; actives raise or lower the signal. In short, it runs like this:
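Endogenous CRE-binding activity in HepG2 is reported through a cis-regulated transfected reporter. Following a day of exposure, mRNA levels are determined by reverse transcription PCR and fluorescent fragment analysis; fits run in both directions versus DMSO.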

Assay [2] deals with CCAAT/enhancer-binding protein beta (Homo sapiens) (UniProt P17676). Briefly: ATG_C_EBP_CIS: Attagene CIS-FACTORIAL HepG2 Assay for human CCAAT/Enhancer Binding Protein (C/EBP) beta (AID 2282927). As to conditions: HepG2 Attagene cis-factorial transcription factor reporter; actives raise or lower the signal. In outline: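 HepG2, transient MRTU transfection, 24 h treatment. RT-PCR plus CE fluorescence; DMSO negative control, bidirectional fit.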
CCAAT/enhancer-binding protein beta (Homo sapiens), sequence (P17676 whole entry, looked up): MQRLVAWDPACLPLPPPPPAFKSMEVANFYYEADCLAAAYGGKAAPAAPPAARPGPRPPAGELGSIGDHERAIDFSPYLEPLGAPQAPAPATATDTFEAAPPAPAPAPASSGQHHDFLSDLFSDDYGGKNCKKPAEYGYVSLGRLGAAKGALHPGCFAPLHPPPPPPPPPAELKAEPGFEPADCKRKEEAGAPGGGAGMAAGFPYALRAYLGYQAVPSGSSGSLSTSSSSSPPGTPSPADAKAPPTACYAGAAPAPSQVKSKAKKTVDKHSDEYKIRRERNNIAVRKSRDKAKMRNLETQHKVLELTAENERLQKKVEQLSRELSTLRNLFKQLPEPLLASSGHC

A short description of assay [3]: ATG_CMV_CIS: Attagene CIS-FACTORIAL HepG2 Assay for human CMV (Internal Marker) (AID 2282928).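 Also: endpoint acts as a background internal control marker rather than a target.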 As to conditions: HepG2 CMV promoter reporter, transcription factor profiling; actives raise or lower the signal. In short, it runs like this:
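Cell system: HepG2, transiently transfected multiple reporter units under cis promoters. Exposure: 24 h. Detection: RT-PCR, FAM labeling, HpaI digestion, capillary electrophoresis. Analysis: bidirectional, DMSO baseline.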

Assay [4] deals with Aryl hydrocarbon receptor (Homo sapiens) (UniProt P35869). The experiment in a line: ATG_Ahr_CIS: Attagene CIS-FACTORIAL HepG2 Assay for human Aryl Hydrocarbon Receptor (Ahr) (AID 2282930). The conditions noted are these: HepG2 AhR cis-factorial reporter transcription; actives raise or lower the signal. In short, it runs like this: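 Endogenous factor activity is tracked through cis-promoter reporter units transfected into HepG2 cells. Transcript levels at 24 h are read by fluorescent RT-PCR and capillary electrophoresis, with activity in either direction scored relative to DMSO.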
Aryl hydrocarbon receptor (Homo sapiens), sequence (P35869 whole entry, looked up): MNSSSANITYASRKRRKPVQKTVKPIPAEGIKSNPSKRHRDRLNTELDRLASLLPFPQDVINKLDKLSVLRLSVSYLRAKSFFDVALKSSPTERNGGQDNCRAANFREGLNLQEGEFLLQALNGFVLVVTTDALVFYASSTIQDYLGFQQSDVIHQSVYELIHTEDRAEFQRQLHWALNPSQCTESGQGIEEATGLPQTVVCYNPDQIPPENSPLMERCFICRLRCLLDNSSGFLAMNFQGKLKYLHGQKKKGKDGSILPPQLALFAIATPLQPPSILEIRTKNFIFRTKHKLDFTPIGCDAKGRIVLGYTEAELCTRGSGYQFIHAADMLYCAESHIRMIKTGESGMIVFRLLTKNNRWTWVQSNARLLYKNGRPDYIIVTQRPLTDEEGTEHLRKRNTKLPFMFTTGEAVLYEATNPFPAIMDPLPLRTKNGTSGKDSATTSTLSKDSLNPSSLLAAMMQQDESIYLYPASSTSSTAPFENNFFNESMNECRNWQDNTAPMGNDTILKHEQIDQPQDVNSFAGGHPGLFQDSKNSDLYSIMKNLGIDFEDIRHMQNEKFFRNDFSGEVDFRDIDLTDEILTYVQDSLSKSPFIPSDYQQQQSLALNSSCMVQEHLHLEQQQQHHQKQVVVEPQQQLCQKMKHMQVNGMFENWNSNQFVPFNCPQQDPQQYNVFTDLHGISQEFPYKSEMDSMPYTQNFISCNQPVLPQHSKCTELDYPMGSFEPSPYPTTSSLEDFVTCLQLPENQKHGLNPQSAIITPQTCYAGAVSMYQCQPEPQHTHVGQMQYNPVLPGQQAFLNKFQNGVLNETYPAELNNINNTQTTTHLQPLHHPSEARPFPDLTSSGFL

Assay [5] is described as follows: ATG_AP_1_CIS: Attagene CIS-FACTORIAL HepG2 Assay for human Activator Protein 1 (AP-1) (AID 2282931). The conditions noted are these: HepG2 Attagene cis-factorial AP-1 reporter mRNA; actives raise or lower the signal. In outline:
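Multiplexed HepG2 reporter assay, 24 h dosing. mRNA induction detected by RT-PCR plus capillary electrophoresis. Activity fitted in both directions against DMSO.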

Assay [6] is described as follows: ATG_AP_2_CIS: Attagene CIS-FACTORIAL HepG2 Assay for human Activator Protein 2 (AP-2) (AID 2282932). As to conditions: HepG2 AP-2 cis-reporter, Attagene transcription factor profiling; actives raise or lower the signal. In short, it runs like this:
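HepG2 cells transiently transfected with cis-element reporter units and exposed for 24 h. Reporter mRNA measured by RT-PCR, FAM labelling, HpaI digestion and capillary electrophoresis. Changes in either direction fitted relative to DMSO.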

Assay [7] can be described thus: ATG_BRE_CIS: Attagene CIS-FACTORIAL HepG2 Assay for human Bone Morphogenetic Protein (BMP) Response Element (BRE) (AID 2282933). As to conditions: HepG2 BMP response element reporter, Attagene transcription factor profiling; actives raise or lower the signal. In outline: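 Transient MRTU transfection of human HepG2 liver cells; 24 h compound treatment; total RNA isolated, reverse-transcribed, PCR-amplified, 6-FAM labelled, HpaI-cut, capillary electrophoresis. DMSO = negative control/baseline, bidirectional fit.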

In assay [8] the target is Retinoic acid receptor alpha (Homo sapiens) (UniProt P10276). Briefly: ATG_DR5_RAR_CIS: Attagene CIS-FACTORIAL HepG2 Assay for human Retinoic Acid Receptor Alpha (RARE), DR5 submotif (AID 2282934). As to conditions: HepG2 Attagene cis-factorial RARE DR5 reporter, mRNA; actives raise or lower the signal. In outline:
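After 24 h of chemical exposure, transiently transfected HepG2 cells were lysed for total RNA; the DR5-regulated reporter transcript was quantified via RT-PCR and capillary electrophoresis, with activity fitted bidirectionally against DMSO.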

Assay [9] has as its target Transcription factor E2F1 (Homo sapiens) (UniProt Q01094). Briefly: ATG_E2F_CIS: Attagene CIS-FACTORIAL HepG2 Assay for human E2F Transcription Factor 1 (AID 2282935). The conditions noted are these: HepG2 Attagene cis-reporter, E2F reporter RNA transcripts; actives raise or lower the signal. In short, it runs like this:
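Endogenous E2F1 activity read through cis-promoter reporter units transfected into HepG2. After 24 h compound treatment, reporter mRNA measured by RT-PCR, HpaI digestion and capillary electrophoresis. Bidirectional fit versus DMSO.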

Assay [10] can be described thus: ATG_E_Box_CIS: Attagene CIS-FACTORIAL HepG2 Assay for human Enhancer Box (E-box) (AID 2282936). The conditions noted are these: HepG2 E-box cis-reporter transcription, actives raise or lower the signal. In short, it runs like this:
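HepG2 cells transiently transfected with multiplexed cis-element reporter units, dosed 24 h; reporter mRNA quantified by RT-PCR, 6-FAM labelling, HpaI digestion and capillary electrophoresis. E-box (USF1) signal fitted bidirectionally vs DMSO.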

A short description of assay [11]: ATG_M_61_CIS: Attagene CIS-FACTORIAL HepG2 Assay for M61 Transcription Factor (Internal Marker) (AID 2282937). As to conditions: HepG2 Attagene CIS-FACTORIAL M61 internal marker reporter; actives raise or lower the signal. In short, it runs like this:
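Endogenous transcription factor activity in HepG2 is read through transiently transfected cis-element reporter units. After 24 h dosing, RNA undergoes reverse transcription, PCR and primer extension with 6-FAM before capillary electrophoresis; DMSO-referenced bidirectional fit.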

Assay [12] can be described thus: ATG_EGR_CIS: Attagene CIS-FACTORIAL HepG2 Assay for human Early Growth Response 1 (EGR1) (AID 2282938). The conditions noted are these: HepG2 Attagene CIS-FACTORIAL EGR reporter mRNA; actives raise or lower the signal. In short, it runs like this:
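Activity is taken as induction or loss of reporter mRNA versus DMSO, fitted bidirectionally. Transcripts from cis-regulated reporter units in transiently transfected HepG2 were measured after 24 h by RT-PCR with capillary electrophoresis.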

Assay [13] is described as follows: ATG_M_19_CIS: Attagene CIS-FACTORIAL HepG2 Assay for M19 Transcription Factor (Internal Marker) (AID 2282939). The conditions noted are these: HepG2 Attagene CIS-FACTORIAL M19 internal marker reporter; actives raise or lower the signal. In outline: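 Transfect HepG2 with MRTU reporter library → dose chemical, 24 h → isolate total RNA, reverse-transcribe with oligo(dT) → PCR, 6-FAM label, HpaI cut (2 h, 37 C) → capillary electrophoresis. Bidirectional fit vs DMSO.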

Assay [14] can be described thus: ATG_Ets_CIS: Attagene CIS-FACTORIAL HepG2 Assay for human Erythroblast Transformation Specific (ETS) (AID 2282941). As to conditions: HepG2 ETS cis-reporter transcription, actives raise or lower the signal. In short, it runs like this: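 After transient cis-reporter transfection, HepG2 cells receive test chemical for 24 h. Reporter mRNA levels, measured by RT-PCR and capillary electrophoresis fluorescence, are analysed bidirectionally relative to the DMSO baseline.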

The nature of assay [15]: ATG_FoxO_CIS: Attagene CIS-FACTORIAL HepG2 Assay for human Forkhead box O (FoxO) (AID 2282943). The conditions noted are these: HepG2 Attagene cis-reporter, FoxO element, mRNA; actives raise or lower the signal. In outline: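 Transfected HepG2 reporter cells exposed to test chemical for 24 h; reporter RNA measured by reverse transcription, PCR and fluorescent capillary electrophoresis; curves fitted for increases and decreases against DMSO.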

Assay [16] is described as follows: ATG_GATA_CIS: Attagene CIS-FACTORIAL HepG2 Assay for human GATA Binding Protein (AID 2282944). As to conditions: HepG2 GATA cis-element reporter, Attagene multiplex mRNA; actives raise or lower the signal. In short, it runs like this: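 Transient MRTU transfection, HepG2, 24 h compound exposure. Total RNA → oligo(dT) RT → PCR → 6-FAM primer extension → HpaI cut → CE. Bidirectional fit vs DMSO.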

Assay [17] can be described thus: ATG_GLI_CIS: Attagene CIS-FACTORIAL HepG2 Assay for human Zinc Finger Protein GLI1 (AID 2282945). As to conditions: HepG2, Attagene cis-factorial reporter mRNA, GLI element; actives raise or lower the signal. In outline:
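Transiently transfected HepG2 cells report endogenous transcription factor activity via cis-element-driven reporter units. After 24 h compound exposure, reporter mRNA was measured by RT-PCR with capillary electrophoresis; bidirectional fitting against DMSO baseline.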

Assay [18] in a line: ATG_ERE_CIS: Attagene CIS-FACTORIAL HepG2 Assay for Estrogen Response Element (ERE) (AID 2282940). The conditions noted are these: HepG2 ERE cis-reporter, Attagene RNA transcript; actives raise or lower the signal. In outline: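 Transient MRTU transfection of human HepG2; cis-element promoters; 24 h dosing; total RNA → RT (oligo dT) → PCR → 6-FAM primer extension → HpaI digest → CE fluorescence. Bidirectional fit, DMSO baseline.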

Assay [19] has as its target Hepatocyte nuclear factor 3-beta (Homo sapiens) (UniProt Q9Y261). Briefly: ATG_FoxA2_CIS: Attagene CIS-FACTORIAL HepG2 Assay for human Forkhead box A2 (FOXA2) (AID 2282942). The conditions noted are these: HepG2 cis-reporter transcription factor activity, 24 h; actives raise or lower the signal. In short, it runs like this: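 Reporter transcript induction is measured by fluorescence after capillary electrophoresis of RT-PCR products from HepG2 cells exposed 24 h. Cis-regulated reporter units report endogenous factor activity; curves fitted both directions against DMSO.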

Assay [20] is described as follows: ATG_DR4_LXR_CIS: Attagene CIS-FACTORIAL HepG2 Assay for human Liver X Receptor (LXR), DR4 submotif (AID 2282929). The conditions noted are these: HepG2 Attagene DR4 cis-reporter, mRNA transcription; actives raise or lower the signal. In outline: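 Fluorescence intensity of labelled reporter cDNA fragments, separated by capillary electrophoresis, gives the signal. HepG2 cells bearing cis-regulated reporter constructs were treated 24 h; activity fitted bidirectionally relative to DMSO negative control.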

Transcription factor E2F1 (Homo sapiens), sequence (Q01094 whole entry, looked up): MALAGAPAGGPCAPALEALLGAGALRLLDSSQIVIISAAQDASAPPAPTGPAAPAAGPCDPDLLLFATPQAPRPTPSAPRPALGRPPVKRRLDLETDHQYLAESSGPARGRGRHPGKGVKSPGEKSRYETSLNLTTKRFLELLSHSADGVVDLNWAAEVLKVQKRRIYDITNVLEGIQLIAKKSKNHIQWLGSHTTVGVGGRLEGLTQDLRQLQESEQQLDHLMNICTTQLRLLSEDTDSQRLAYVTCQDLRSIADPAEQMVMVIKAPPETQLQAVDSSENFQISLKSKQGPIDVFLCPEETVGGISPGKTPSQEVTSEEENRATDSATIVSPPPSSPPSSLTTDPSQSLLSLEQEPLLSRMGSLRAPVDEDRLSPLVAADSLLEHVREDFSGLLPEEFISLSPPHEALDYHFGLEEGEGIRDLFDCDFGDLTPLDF
Hepatocyte nuclear factor 3-beta (Homo sapiens), sequence (Q9Y261 whole entry, looked up): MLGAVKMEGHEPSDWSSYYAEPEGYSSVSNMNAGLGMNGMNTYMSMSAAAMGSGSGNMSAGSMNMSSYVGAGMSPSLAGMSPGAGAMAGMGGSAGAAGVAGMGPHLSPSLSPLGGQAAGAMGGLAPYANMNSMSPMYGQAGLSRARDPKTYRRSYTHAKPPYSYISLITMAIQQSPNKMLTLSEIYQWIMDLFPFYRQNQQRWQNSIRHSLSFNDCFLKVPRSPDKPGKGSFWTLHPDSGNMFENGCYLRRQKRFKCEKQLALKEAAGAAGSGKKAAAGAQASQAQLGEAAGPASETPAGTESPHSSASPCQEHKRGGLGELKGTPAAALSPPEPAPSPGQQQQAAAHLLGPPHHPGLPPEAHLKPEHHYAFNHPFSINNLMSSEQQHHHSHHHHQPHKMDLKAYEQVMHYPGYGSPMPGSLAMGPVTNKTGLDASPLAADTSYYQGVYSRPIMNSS
Retinoic acid receptor alpha (Homo sapiens), sequence (P10276 whole entry, looked up): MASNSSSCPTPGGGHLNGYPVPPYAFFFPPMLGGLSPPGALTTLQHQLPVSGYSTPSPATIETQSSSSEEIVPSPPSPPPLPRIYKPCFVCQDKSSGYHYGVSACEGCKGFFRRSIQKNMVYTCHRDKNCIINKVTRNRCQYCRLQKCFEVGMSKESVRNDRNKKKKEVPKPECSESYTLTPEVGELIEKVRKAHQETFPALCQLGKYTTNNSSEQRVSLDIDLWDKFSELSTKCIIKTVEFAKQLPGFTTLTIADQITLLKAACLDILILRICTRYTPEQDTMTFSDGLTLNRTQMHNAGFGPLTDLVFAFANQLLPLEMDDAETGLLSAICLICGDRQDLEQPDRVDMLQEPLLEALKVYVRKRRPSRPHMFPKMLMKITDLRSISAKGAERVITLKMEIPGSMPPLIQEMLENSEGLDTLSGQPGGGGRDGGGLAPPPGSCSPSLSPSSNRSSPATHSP

With `O=S(=O)(O)c1cccc2c(S(=O)(=O)O)cccc12`, the outcome in [1], in assay [2], in assay [3], in assay [4], in [5] and in assay [6] was inactive. In addition, the call in [7], in assay [8], in [9], in assay [10], in assay [11] and in assay [12] was inactive. The outcome in assay [13], in [14], in [15], in [16] and in [17] was inactive.
As for `CCC(C(=O)NC(N)=O)c1ccccc1` (stereo not given), the call in [1], in [2], in assay [3], in assay [4], in [6] and in [7] was inactive. In addition, the outcome in assay [10], in [11], in assay [12], in assay [13], in assay [18] and in [14] was inactive. Besides, the result in assay [19], in assay [15] and in [16] was inactive.
As for `CCCC(=O)c1cc(O)c(O)cc1O`, the outcome in [1], in assay [2], in [3], in assay [4], in assay [5] and in assay [6] was inactive. Also, the compound was called inactive in assay [7], in [9], in [10], in assay [11], in assay [12] and in assay [13]. Besides, the outcome in assay [18], in assay [14], in [19], in assay [15], in assay [16] and in assay [17] was inactive.
`CC(=O)C(=O)O`: the call in [1], in assay [2], in assay [3], in assay [4], in assay [6] and in assay [7] was inactive. Besides, the result in assay [8], in assay [9], in assay [10], in assay [11], in assay [12] and in assay [13] was inactive. Besides, the compound was called inactive in assay [14], in assay [15], in [16] and in assay [17].
Regarding `CCCCCCC#CC(=O)OC`, the compound was classed as inactive in assay [1], in assay [2], in [3], in [20], in [6] and in assay [7]. Further, the compound was called inactive in [9], in assay [10], in assay [12], in assay [13], in assay [14] and in [19]. For the same compound, the result in [15] and in [16] was inactive.
What is called AC50 is the concentration at which the activity in the assay is half-maximal. Turning to `O=Cc1ccc(Cl)c([N+](=O)[O-])c1`, the concentration at half-maximal activity (AC50) in assay [1] was 129 µM (active); in assay [3] it was 168 µM (active); in [5], 25.8 µM (active); in [7], 131 µM (active); in assay [10], 47.7 µM (active); in assay [12], 129 µM (active). In addition, the AC50 was 134 µM (active) in assay [14], 145 µM (active) in assay [19], 128 µM (active) in assay [15] and 165 µM (active) in assay [17]. The result in assay [2], in [4], in assay [6], in [9], in assay [11] and in [13] was inactive. For the same compound, the compound was called inactive in assay [18] and in assay [16].
For the compound `CC(=O)[O][Al][O]C(C)=O`, the outcome in assay [1], in [2], in [3], in assay [4], in assay [5] and in assay [6] was inactive. The call in assay [7], in assay [9], in [10], in assay [11], in assay [12] and in assay [14] was inactive. In addition, the compound was called inactive in [19], in assay [15], in assay [16] and in [17].
For the compound `CC(C)[C@@H]1CC[C@@H](C)CC1=O`, the compound was classed as inactive in assay [1], in assay [2], in assay [3], in assay [4], in assay [5] and in assay [6]. Moreover, the compound was called inactive in [7], in [9], in [10], in assay [12], in [13] and in assay [14]. Besides, the compound was called inactive in assay [19], in [15], in [16] and in [17].
